Data on 27 compounds can be found in PubChem BioAssay (NCATS).

Results filed as inconclusive are left out. Activity calls are given as the source filed them. Unless noted, calls follow the shape of the full dose curve. Residues, ends and D or L forms follow the SMILES beside them. *: point of attachment. Cbz = O=C(OCc1ccccc1)*

A short description of assay [1]: Quantitative High-Throughput drug screen in 47 multiple myeloma cell lines against the NCATS MIPE library collection: KMS28BM_JCRB cell viability assay (AID 1919874; active = well fitted cell-killing curve with a large enough effect; also: nearly all actives have a fitted effect of over 35% in size). The method in brief:
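MIPE 4.0 approved/investigational drugs; 500 cells/well; 48 h 37 °C humidified 5% CO2; CTG luminescence readout; DMSO = 100%, media = 0% viability.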

The nature of assay [2]: qHTS drug screen for cell cycle checkpoint inhibitors in PARPi-resistant BRCA-mutant ovarian cancer cell lines. (AID 1963452). The following applies: PEO1/OlaR viability, CellTiter-Glo luminescence, 96 h; for Z-AUC: stronger effect = lower value. The method in brief: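 PEO1, PEO4 and PEO1/OlaR ovarian cancer cells, 600 per well, exposed 96 h at 37C to a dilution series. Viability read by CellTiter-Glo luminescence, normalized to DMSO and empty wells; activity summarized as Z-AUC.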
In general terms: In qHTS, concentration-response curves come from the screen itself.

Where [3] appears, read: measured here: PEO1 parental Z-AUC.
Potency is read from the fitted curve at half-maximal effect.

With `OCCNC1CCCc2c1[nH]c1ccc(-c3ccccc3)cc21` (stereo not drawn), the Potency in assay [1] was 20.9 µM (active). Further, the Z-AUC in assay [2] is -0.486 (inactive); in assay [2] (setting [3]), -0.384; in assay [2] (measured here: PEO4 Z-AUC), 0.0631.

Consider `COC[C@H](NC(=O)c1cnc(C)s1)C(=O)N[C@@H](COC)C(=O)N[C@@H](Cc1ccccc1)C(=O)[C@@]1(C)CO1`, for which the Potency is 0.0418 µM (active) in assay [1] and 138 nM (active) in assay [2]. The figures for the Z-AUC in assay [2] (setting [3]) and in assay [2] (measured here: PEO4 Z-AUC) were -2.62 and -3.23, respectively.

On to `c1coc(CNc2ncnc3nc[nH]c23)c1`, for which the Potency entry in assay [1] was “inactive”. The Z-AUC was 0.877 (inactive) in assay [2], 0.956 in assay [2] (setting [3]) and 1.1 in assay [2] (measured here: PEO4 Z-AUC).

Turning to `CC(C)(C)c1nc2c3cc[nH]c(=O)c3c3cc(F)ccc3c2[nH]1`, in assay [1], the Potency was 2.09 µM (active). Moreover, the Z-AUC in assay [2] was -0.0239 (inactive); in assay [2] (setting [3]), 0.604; in assay [2] (measured here: PEO4 Z-AUC), 0.212.

For the compound `Cc1cncc2cccc(S(=O)(=O)N3CCCN(C(=O)CN)C[C@@H]3C)c12`, the Potency in assay [1] was 1.18 µM (active). The Z-AUC was -0.369 (inactive) in assay [2], -0.0744 in assay [2] (setting [3]) and -0.172 in assay [2] (measured here: PEO4 Z-AUC).

Consider `Cc1cc(Nc2ncc3c(n2)N(C)C(=O)N(c2cc(NC(=O)c4cccc(C(F)(F)F)c4)ccc2C)C3)n(C)n1`, for which the Potency in assay [1] was 3.32 µM (active). Moreover, the Z-AUC in assay [2] was -1.62 (inactive); in assay [2] (setting [3]), -1.69; in assay [2] (measured here: PEO4 Z-AUC), -1.33.

On to `CN(C)c1ccc2cc(C(=O)N[C@@H](CCCN=C(N)CCl)C(=O)NCc3ccccc3)ccc2c1`, for which the Potency in assay [1] is 7.43 µM (active). Further, the Z-AUC in assay [2] was 1.15 (inactive); in assay [2] (setting [3]) it was 0.744; in assay [2] (measured here: PEO4 Z-AUC), 1.03.

Consider `COc1cc(C(=O)NC2CCN(C)CC2)ccc1Nc1ncc2c(n1)N(C1CCCC1)CCC(=O)N2C(C)C`, for which the Potency in assay [1] is 14.8 µM (active). The Z-AUC in assay [2] is -0.77 (inactive); in assay [2] (setting [3]) it was 0.079; in assay [2] (measured here: PEO4 Z-AUC), -0.318.

For the compound `NC(=NCCCCCCN=C(N)N=C(N)Nc1ccc(Cl)cc1)N=C(N)Nc1ccc(Cl)cc1`, the Potency in assay [1] is 18.7 µM (active). Further, the Z-AUC is 0.994 (inactive) in assay [2], 0.0732 in assay [2] (setting [3]) and -0.00855 in assay [2] (measured here: PEO4 Z-AUC).

Consider `COc1cc(O)c2c(c1)C1OC1C[C@H](O)[C@H](O)C(=O)C=CC[C@H](C)OC2=O` (stereo partly drawn), for which the Potency in assay [1] is 3.72 µM (active). Further, the Z-AUC in assay [2] is 0.145 (inactive); in assay [2] (setting [3]), -0.101; in assay [2] (measured here: PEO4 Z-AUC), -0.574.

`CC(C)C[C@@H](C=O)NC(=O)[C@H](CC(C)C)NC(=O)[C@H](CC(C)C)NC(=O)OCc1ccccc1` (Cbz-Leu-Leu-Leu-aldehyde): in assay [1], the Potency was 0.235 µM (active). The Z-AUC is -0.0586 (inactive) in assay [2], -0.937 in assay [2] (setting [3]) and -0.457 in assay [2] (measured here: PEO4 Z-AUC).

Consider `COc1cc2c(cc1OC)[C@@H]1C(=O)c3ccc4c(c3O[C@@H]1CO2)C=CC(C)(C)O4`, for which the Potency in assay [1] is 5.9 µM (active). The Z-AUC was -0.868 (inactive) in assay [2], -1.79 in assay [2] (setting [3]) and -1.41 in assay [2] (measured here: PEO4 Z-AUC).

Regarding `NC(=O)N1CCC(CC(=O)N2CCC([C@H]3c4ncc(Br)cc4CCc4cc(Cl)cc(Br)c43)CC2)CC1`, in assay [1], the Potency was 20.9 µM (active). The Z-AUC in assay [2] is -0.923 (inactive); in assay [2] (setting [3]), -0.883; in assay [2] (measured here: PEO4 Z-AUC), -0.991.

`COc1cc(C)c(Sc2cnc(NC(=O)c3ccc(CNC(C)C(C)(C)C)cc3)s2)cc1C(=O)N1CCN(C(C)=O)CC1` (stereo not drawn): the Potency in assay [1] is 13.2 µM (active). Further, the Z-AUC is -0.0176 (inactive) in assay [2], -0.233 in assay [2] (setting [3]) and -0.809 in assay [2] (measured here: PEO4 Z-AUC).

As for `O=C(CN1C(=O)C2(CCCC2)NC[C@H]1c1cc(F)cc(F)c1)Nc1ccc2c(c1)C[C@@]1(C2)C(=O)Nc2ncccc21`, the Potency result in assay [1] is “inactive”. For the same compound, the results for the Z-AUC in assay [2], in assay [2] (setting [3]) and in assay [2] (measured here: PEO4 Z-AUC) were 0.0664 (inactive), -0.0432 and 0.449, respectively.

`O=S(=O)(O)CCSSCCS(=O)(=O)O`: in assay [1], the Potency entry is “inactive”. Further, the Z-AUC is -0.0996 (inactive) in assay [2], 0.123 in assay [2] (setting [3]) and 0.876 in assay [2] (measured here: PEO4 Z-AUC).

As for `O=C(Nc1cccc(Nc2ncc(Br)c(NCCc3cnc[nH]3)n2)c1)N1CCCC1`, the Potency in assay [1] is 18.7 µM (active). For the same compound, the figures for the Z-AUC in assay [2], in assay [2] (setting [3]) and in assay [2] (measured here: PEO4 Z-AUC) were -0.432 (inactive), -0.127 and -0.522, respectively.

As for `CCNC(=O)c1cc2c(-c3cc(OCCN4CCCC4)c(Cl)cc3Cl)nc(N)nc2s1`, the Potency in assay [1] is 1.32 µM (active). Also, the values for the Z-AUC in assay [2], in assay [2] (setting [3]) and in assay [2] (measured here: PEO4 Z-AUC) were -0.792 (inactive), -0.714 and -0.886, respectively.

On to `CCCCCCCCc1ccc(CCC(N)(CO)CO)cc1`, for which, in assay [1], the Potency was 7.43 µM (active). For the same compound, the Z-AUC is -0.00924 (inactive) in assay [2], -0.111 in assay [2] (setting [3]) and 0.091 in assay [2] (measured here: PEO4 Z-AUC).

In the case of `c1cncc(CN2CCC(n3ncc4c(N5CCOCC5)nc(-c5ccc6[nH]ccc6c5)nc43)CC2)c1`, in assay [1], the Potency is 11.8 µM (active). The figures for the Z-AUC in assay [2], in assay [2] (setting [3]) and in assay [2] (measured here: PEO4 Z-AUC) were -0.587 (inactive), -0.0764 and -0.549, respectively.

Regarding `CCOC(=O)[C@@H](N)Cc1ccc(-c2cc(O[C@H](c3ccc(Cl)cc3-n3ccc(C)n3)C(F)(F)F)nc(N)n2)cc1`, the Potency in assay [1] was 18.7 µM (active). Moreover, the Z-AUC in assay [2] is -0.389 (inactive); in assay [2] (setting [3]) it was -0.62; in assay [2] (measured here: PEO4 Z-AUC), -0.32.

Consider `Oc1ccc([C@@H]2Oc3ccc(O)cc3[C@@H]3CCC[C@@H]32)cc1`, for which the Potency in assay [1] was 14.8 µM (active). Besides, the Z-AUC in assay [2] was 0.648 (inactive); in assay [2] (setting [3]), -0.25; in assay [2] (measured here: PEO4 Z-AUC), -0.0299.

Regarding `C#Cc1cccc(Nc2ncnc3cc(OCCOC)c(OCCO)cc23)c1`, the Potency in assay [1] is 8.33 µM (active). Moreover, the Z-AUC in assay [2] was 0.364 (inactive); in assay [2] (setting [3]) it was 0.383; in assay [2] (measured here: PEO4 Z-AUC), 0.173.

For the compound `Cc1cc(C(=O)NOCCO)c(Nc2ccc(I)cc2F)n(C)c1=O`, the Potency result in assay [1] is “inactive”. For the same compound, the Z-AUC is -0.774 (inactive) in assay [2], -1.14 in assay [2] (setting [3]) and -0.82 in assay [2] (measured here: PEO4 Z-AUC).

For `CCCc1nc(C(C)(C)O)c(C(=O)O)n1Cc1ccc(-c2ccccc2-c2nn[nH]n2)cc1`, in assay [1], the Potency entry is “inactive”. For the same compound, the values for the Z-AUC in assay [2], in assay [2] (setting [3]) and in assay [2] (measured here: PEO4 Z-AUC) were 0.227 (inactive), 0.788 and 1.03, respectively.

As to `COc1cc(CCc2cc(NC(=O)c3ccc(N4C[C@@H](C)N[C@@H](C)C4)cc3)n[nH]2)cc(OC)c1`, in assay [1], the Potency was 16.6 µM (active). Besides, the results for the Z-AUC in assay [2], in assay [2] (setting [3]) and in assay [2] (measured here: PEO4 Z-AUC) were -1.36 (inactive), -0.945 and -0.842, respectively.

As to `CCN(CC)CCCCNc1ncc2c(n1)N(C)C(=O)N(c1c(Cl)c(OC)cc(OC)c1Cl)C2`, the Potency in assay [1] is 11.8 µM (active). For the same compound, the Z-AUC in assay [2] is 0.806 (inactive); in assay [2] (setting [3]), 1.27; in assay [2] (measured here: PEO4 Z-AUC), 0.972.
